These results are taken from PubChem BioAssay (Tox21).

Inconclusive results are not listed. Unmarked numbers belong to inactive results. Activity calls are given as the source filed them. Calls come from the whole dose curve; as a rule, active = well fitted inhibition curve with a large enough effect in the repeat runs; inconclusive = weak or mixed curves; inactive = no such curve, though single readings can be large or run the other way.
% is set by controls: 0 for no effect and ±100 for the full control effect; potency is the fitted concentration of half-maximal effect.

Chain of Estrogen receptor (Homo sapiens) (P03372 whole entry, looked up): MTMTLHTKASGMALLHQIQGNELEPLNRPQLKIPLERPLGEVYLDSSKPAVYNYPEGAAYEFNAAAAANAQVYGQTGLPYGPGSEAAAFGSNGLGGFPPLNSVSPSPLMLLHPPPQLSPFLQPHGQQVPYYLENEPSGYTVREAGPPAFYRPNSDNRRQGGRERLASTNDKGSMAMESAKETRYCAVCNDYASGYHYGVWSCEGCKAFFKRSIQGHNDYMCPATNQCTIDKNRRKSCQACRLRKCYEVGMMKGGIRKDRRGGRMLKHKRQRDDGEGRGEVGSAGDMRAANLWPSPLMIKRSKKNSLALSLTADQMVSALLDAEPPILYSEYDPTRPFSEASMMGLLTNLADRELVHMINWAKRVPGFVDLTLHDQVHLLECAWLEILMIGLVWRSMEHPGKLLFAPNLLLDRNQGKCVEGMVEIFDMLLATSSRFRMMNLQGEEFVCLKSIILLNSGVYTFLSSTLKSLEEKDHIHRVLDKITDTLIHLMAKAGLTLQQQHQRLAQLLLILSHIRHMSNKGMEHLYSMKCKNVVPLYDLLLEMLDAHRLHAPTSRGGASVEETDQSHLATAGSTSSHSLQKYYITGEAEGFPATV

The target in this assay is Estrogen receptor (Homo sapiens) (UniProt P03372). In words: qHTS assay to identify small molecule antagonists of the estrogen receptor alpha (ER-alpha) signaling pathway using the BG1 cell line in the presence of 0.1 nM 17-beta-estradiol (AID 1259244). Note: nearly all actives have a fitted effect of over 50% in size. The note with it: VM7Luc4E2 (BG1) ERE-luciferase, antagonist mode, 0.1 nM E2, 22 h; series mostly up to 92.4 µM; activity change, negative = inhibition: at the top concentration. An excerpt:
National Center for Advancing Translational Sciences [NCATS]
NIH Chemical Genomics Center [NCGC]
U.S. Environmental Protection Agency [EPA]
National Institutes of Environmental Health Sciences [NIEHS]
National Toxicology Program [NTP]
U.S. Food and Drug Administration [FDA]
Estrogen receptor (ER), a member of the nuclear hormone receptor plays an important role in development, metabolic homeostasis and reproduction. Two subtypes of ER, ER-alpha and ER-beta, have similar expression patterns with some uniqueness in both types. Endocrine disrupting chemicals (EDCs) and their interactions with steroid hormone receptors like ER causes disruption of normal endocrine function. Therefore, it is important to understand the effect of environmental chemicals in ER signaling pathway. For identifying ER antagonists, VM7Luc4E2 cell line was used to screen against Tox21 compound libraries.
VM7Luc4E2 cell line (provided by Denison MS, University of California) endogenously express full-length ER-alpha and is stably transfected with a plasmid containing four estrogen responsive elements (ERE) upstream of a luciferase reporter gene. The current screening for identification of ER-alpha inhibitors against Tox21 compound libraries used lower concentration (0.1 nM) of 17beta-Estradiol as a stimulator.
Tox21 Assay Protocol Summary:
VM7Luc4E2 cells were cultured in phenol red free assay medium containing 10% charcoal stripped FBS for 5 days prior to the assay. The cells were dispensed at 4,000 cells/well in 4 uL of assay medium into white wall/solid-bottom 1536-well plates (Corning Life Sciences, Corning, NY) using a Multidrop Combi (ThermoFisher Scientific, Waltham, MA) dispenser. After the assay plates were incubated at 37C and 5% CO2 for 24 hr, 23 nL of compounds dissolved in DMSO, positive controls or DMSO only was transferred to the assay plates by a Pintool station (Kalypsys, San Diego, CA). The transfer of compounds was followed by the addition of 1 uL of 0.1 nM (final concentration) agonist (17beta-Estradiol)/assay medium using a Flying Reagent Dispenser (FRD, Aurora Discovery, San Diego, CA). The plates were incubated at 37C and 5% CO2 for 22 hr. For luciferase reporter gene assay, 4 uL of ONE-Glo reagent (Promega Corporation, Madison, WI) was added to each well using the FRD and after 30 min incubation at room temperature luminescence intensity was measured using ViewLux plate reader (PerkinElmer, Shelton, CT).
As to `CCC[CH2][Sn]([CH2]CCC)([O]C(C)=O)[O]C(C)=O`, the Potency is 0.617 µM (active).

For the compound `CCOC(=O)CCN(SN(C)C(=O)Oc1cccc2c1OC(C)(C)C2)C(C)C`, the “activity change, negative = inhibition” value was 13.9%.

Take `O=C(O)[C@H](O)[C@@H](O)C(=O)O`: the “activity change, negative = inhibition” value is 7.4%.

In the case of `C[C@H]1[C@H](c2ccc(Cl)cc2)SC(=O)N1C(=O)NC1CCCCC1`, the Potency was 61.1 µM (active).

For the compound `Nc1nc(N)nc(Cl)n1`, the “activity change, negative = inhibition” value is 11.1%.

Turning to `O=S1(=O)OCC2C(CO1)C1(Cl)C(Cl)=C(Cl)C2(Cl)C1(Cl)Cl` (stereo not given), the Potency is 54.5 µM (active).

For `O=C(O)CCCCCCNC1c2ccccc2CCc2ccccc21`, the “activity change, negative = inhibition” value is -22.6% [at 42.5 µM].

Regarding `O=C(CCCCl)c1ccc(F)cc1`, the “activity change, negative = inhibition” value is 36.9% [at 42.5 µM].

`CCC(C)c1cccc(C(C)CC)c1O` (stereo not given): the “activity change, negative = inhibition” value is -4.93%.

Take `N#CC(C#N)=NNc1cccc(Cl)c1`: the Potency was 1.09 µM (active).

For the compound `C#CCO`, the “activity change, negative = inhibition” value is 16.6%.

As for `CNC(=O)Oc1cc(C)cc(C(C)C)c1`, the “activity change, negative = inhibition” value is -8.17%.

Take `C[C@]12C/C(=C/O)C(=O)C[C@@H]1CC[C@@H]1[C@@H]2CC[C@@]2(C)[C@H]1CC[C@]2(C)O`: the Potency result is “inactive”.

On to `O=S(=O)(O)F`, for which the “activity change, negative = inhibition” value was 0.71%.

For `CCO/N=C(\CC)C1=C(O)CC(c2c(C)cc(C)cc2C)CC1=O` (stereo not given), the “activity change, negative = inhibition” value is -1.83%.

As for `N#CSCc1ccccc1`, the “activity change, negative = inhibition” value was -17%.

On to `CC(=O)[O][Pb]([c]1ccccc1)([c]1ccccc1)[c]1ccccc1`, for which the “activity change, negative = inhibition” value is -109%.

For the compound `BrCC(Br)(Br)Br`, the “activity change, negative = inhibition” value was 13.8%.

As for `CN1CCc2cc(Cl)c(O)cc2[C@H]2c3ccccc3CC[C@@H]21`, the “activity change, negative = inhibition” value was -26.3% [at 42.5 µM].

With `ClC(Cl)C(Cl)(Cl)Cl`, the “activity change, negative = inhibition” value is 19.4%.

Take `O=[N+]([O-])c1ccc(Cl)c(Cl)c1Cl`: the “activity change, negative = inhibition” value was -15%.

Take `CC(Cc1ccccc1)N(C)Cc1ccco1` (stereo not given): the “activity change, negative = inhibition” value was 9.37% [at 42.5 µM].

As to `CC(C)[C@@H](Nc1ccc(C(F)(F)F)cc1Cl)C(=O)OC(C#N)c1cccc(Oc2ccccc2)c1` (stereo not given in full), the “activity change, negative = inhibition” value is 1.8%.

Consider `CCCCN(CCCC)C(=S)[S-].CCCCN(CCCC)C(=S)[S-].[Ni+2]`, for which the “activity change, negative = inhibition” value was 14% [at 42.5 µM].

For the compound `Cc1cccc(Cc2cnc[nH]2)c1C`, the “activity change, negative = inhibition” value was -1.9% [at 42.5 µM].

Regarding `CC(C)C(Nc1ccc(C(F)(F)F)cc1Cl)C(=O)OC(C#N)c1cccc(Oc2ccccc2)c1` (stereo not given), the “activity change, negative = inhibition” value was -0.346%.

Regarding `CCNc1nc(NC(C)C(C)C)nc(SC)n1` (stereo not given), the “activity change, negative = inhibition” value was -11.6%.

Consider `CC(Cl)CCl` (stereo not given), for which the “activity change, negative = inhibition” value was 0.0965%.

`COC(=O)N(OC)c1ccccc1COc1ccn(-c2ccc(Cl)cc2)n1`: the Potency is 0.686 µM (active).

In the case of `COC(=O)/C=C(\C)OP(=O)(OC)OC`, the “activity change, negative = inhibition” value was 3.92%.

For the compound `CO/N=C(/C1=NOCCO1)c1ccccc1Oc1ncnc(Oc2ccccc2Cl)c1F`, the Potency was 4.85 µM (active).

For the compound `CC1CN1` (stereo not given), the “activity change, negative = inhibition” value was 2.12%.

On to `C=CC(=O)[O][Sn]([CH2]CCC)([CH2]CCC)[CH2]CCC`, for which the Potency is 1.72 µM (active).

Regarding `C=CC(=C)C`, the “activity change, negative = inhibition” value is 10.4%.

As for `CC(O)C(=O)[O][Hg][c]1ccccc1` (stereo not given), the Potency was 8.63 µM (active).

As for `Cc1cc(C2CC2)nc(Nc2ccccc2)n1`, the “activity change, negative = inhibition” value is -25.2%.

As to `c1cc[n+]2c(c1)-c1cccc[n+]1CC2`, the Potency was 26.6 µM (active).

`O=c1c2ccccc2c(=O)c2c1cc(Cl)c1[nH]c3c([nH]c12)c(Cl)cc1c(=O)c2ccccc2c(=O)c13`: the “activity change, negative = inhibition” value is -8.65%.

Turning to `[Cl][Hg][c]1ccccc1`, the Potency was 6.11 µM (active).

As for `CNC(=O)CSP(=O)(OC)OC`, the “activity change, negative = inhibition” value was 14.3%.
